Test results from PubChem BioAssay AID624483 (NMMLSC, 2012).
Among all 360,000 compounds or so, about 11,000 (3.1%) were called active. Another 2% or so got no clear call; they are omitted. Rule as the data show it: active = fluorescence intensity above about 16000; inconclusive = no clear call, values can overlap the other calls; inactive = below that. For the sample, actives were picked, then their nearest neighbours and some compounds at random.

test: compound fluorescence in toxin protease inhibitor counterscreen, primary screen, artefact control for toxin protease inhibitor project, biochemical, multiplex microsphere, HTS (AID 624483); settings: compound autofluorescence counterscreen, microsphere flow cytometry; stronger effect = higher value

| Structure (SMILES) | fluorescence intensity |
| --- | --- |
| CN(CC(=O)Nc1c(Cl)cccc1Cl)C(=O)CNC(=O)C1CCCCC1 | 4800 (inactive) |
| COC(=O)C1=C(N)Oc2c(oc(CO)cc2=O)C1c1c(F)cccc1Cl (stereo not drawn) | 3610 (inactive) |
| COc1ccc(C)cc1S(=O)(=O)Nc1cccc(Cl)c1Cl | 2450 (inactive) |
| N[C@@H](Cc1ccccc1)C(=O)N1CCOCC1 | 3920 (inactive) |
| O=C(CSc1nnc2scc(-c3ccc(F)cc3)n12)NCc1ccco1 | 7830 (inactive) |
| COC(=O)c1ccc(C(=O)Nc2cc(Cl)ccc2Cl)cc1NC(=O)c1ccccc1C | 23700 (active) |
| Cc1cc(-c2ccccc2)nc(N2CCC(C(=O)NC34CC5CC(CC(C5)C3)C4)CC2)n1 | 3890 (inactive) |
| N#CC1=C(N)Oc2cc(N)ccc2C1c1ccccc1 (stereo not drawn) | 4230 (inactive) |
| CC(C)CCSc1ncnc2c1oc1nc3c(cc12)COC(C)(C)C3 | 23900 (active) |
| O=C(C1CCCO1)N1CCC(c2nc3ccccc3[nH]2)CC1 (stereo not drawn) | 9970 (inactive) |
| CCCCC(=O)Nc1ccc(C(=O)NCCCn2ccnc2)cc1 | 10500 (inactive) |
| Cc1ccc(S(=O)(=O)N(CC(=O)NCCSC2CCCCC2)c2ccccc2F)cc1 | 7650 (inactive) |
| O=C(CCC1CCCN(Cc2ccc(O)c(Cl)c2)C1)NCc1ccccc1F (stereo not drawn) | 4480 (inactive) |
| COc1ccc(-c2nnn(CC(=O)N(CCO)C(C(=O)NC3CCCC3)c3ccc(F)cc3)n2)cc1 (stereo not drawn) | 20700 (active) |
| O=C(CSCc1ccccc1)Nc1ccccc1 | 3440 (inactive) |
| CCCCn1nnnc1C(c1cc2ccccc2o1)N(C)Cc1ccc(Cl)c(Cl)c1 (stereo not drawn) | 5870 (inactive) |
| Cn1c(=O)c2c(nc(N/N=C/c3cccs3)n2Cc2ccc(Br)cc2)n(C)c1=O | 2410 (inactive) |
| Cn1c(=O)[nH]c(=O)c2c1nc(N(CCO)Cc1ccccc1)n2Cc1ccccc1Cl | 19800 (active) |
| O=C(C1CC(=O)N(C2CCCCC2)C1)N1CCN(c2ccccc2)CC1 (stereo not drawn) | 5000 (inactive) |
| O=C(COC(=O)CNC(=O)c1ccco1)Nc1ccc(F)cc1 | 3560 (inactive) |
| COC(=O)Cc1ccc(OC2(C)CCN(Cc3ccc4c(c3)OCCO4)C2)cc1 (stereo not drawn) | 2970 (inactive) |
| CN(C)C(CNC(=O)c1cccc(S(=O)(=O)N2CCc3ccccc3C2)c1)c1ccccc1 (stereo not drawn) | 4070 (inactive) |
| COc1cccc(N(CC(=O)NC2CCCC2)C(=O)Cn2nnc(-c3ccc(C)cc3)n2)c1 | 20000 (active) |
| COc1ncnc2sc3c(c12)CCCC3 | 23600 (active) |
| Cc1ccc2c(c1)N(CC(=O)N1CCCC(C)C1)C(=O)CO2 (stereo not drawn) | 6170 (inactive) |

| Structure (SMILES) | fluorescence intensity |
| --- | --- |
| O=C(C1CCCO1)N(c1ccc(F)cc1)C1C=CS(=O)(=O)C1 (stereo not drawn) | 3830 (inactive) |
| C[C@@H]1CN([C@@H](C)CO)C(=O)c2c(c3ccccc3n2C)-c2ccccc2CO[C@H]1CN(C)C(=O)C1CC1 | 3570 (inactive) |
| CCOC(=O)N1CCC(Nc2c(NCCN3CCN(c4cccc(Cl)c4)CC3)c(=O)c2=O)CC1 | 4590 (inactive) |
| CC(=O)NS(=O)(=O)c1ccc(NC(=S)NC(=O)C(C)(C)C)cc1 | 24700 (active) |
| COc1cccc(N(CC(=O)NC2CCCC2)C(=O)CCCC(=O)Nc2ccccn2)c1 | 6270 (inactive) |
| Cc1ccccc1S(=O)(=O)NC(=O)C1(C)CCN1C(=O)C1(c2ccccc2)CCCC1 (stereo not drawn) | 2830 (inactive) |
| CC(=O)N1C[C@@H](CO)[C@@H](N(C)C(=O)c2ccco2)C[C@H]1c1ccccc1 | 6130 (inactive) |
| O=C(NCc1ccco1)C1CCCN(S(=O)(=O)c2cnc[nH]2)C1 (stereo not drawn) | 5600 (inactive) |
| COc1ccc(-c2cc(NC=O)c3ncc(-c4cccc(C(=O)N(C)C)c4)n3c2)c(OC)c1 | 3580 (inactive) |
| O=C1Nc2c(Br)cc(Br)cc2C1(O)N1CCOCC1 (stereo not drawn) | 4310 (inactive) |
| O=C(OCc1cn(-c2ccc(Cl)c(Cl)c2)nn1)c1ccccc1Cl | 23100 (active) |
| CCOc1ccc(C(=O)NC2CCN(CC(=O)NCc3cccs3)CC2)cc1 | 4320 (inactive) |
| CCOC(=O)c1nnn(-c2nonc2-n2cccc2)c1CN1CCOCC1 | 10800 (inactive) |
| O=C(CSc1nnc(-c2ccc(NS(=O)(=O)c3ccccc3)cc2)o1)NCC1CCCO1 (stereo not drawn) | 3540 (inactive) |
| O=C1OC(NC(=O)c2ccccc2)C(N2CCOCC2)=C1Cl (stereo not drawn) | 21900 (active) |
| COc1ccc(Cl)cc1NC(=O)c1oc(C)nc1C | 11300 (inactive) |
| Cc1cc(/C=N/NC(N)=O)c(C)n1C1CCCCC1 | 5160 (inactive) |
| COC(=O)C(C)Oc1ccc2c(-c3cccc([N+](=O)[O-])c3)cc(=O)oc2c1 (stereo not drawn) | 21200 (active) |
| O=C(O)c1ccc(NC(=O)c2cccs2)cc1 | 23200 (active) |
| CN(CC#CCC(c1ccccc1)c1ccccc1)C(C)(C)C | 13300 (inactive) |
| CCCNC(=O)c1cc(C2CCCN(C(=O)c3ccc4c(c3)CCO4)C2)on1 (stereo not drawn) | 3960 (inactive) |
| O=C1C(C=NCC2CCCO2)=C(O)c2ccccc21 (stereo not drawn) | 21000 (active) |
| CC(C)C1C(=O)N(Cc2cn(CCC3OCCO3)nn2)CCS(=O)(=O)N1Cc1ccc(-c2ccccc2C(F)(F)F)cc1 (stereo not drawn) | 5850 (inactive) |
| CN(c1cccc(NC(=O)c2ccc(CN3CCc4ccccc4C3)cc2)c1)S(C)(=O)=O | 3600 (inactive) |
| CCc1nc2ccc(C(=O)N(C)Cc3ccco3)cn2c1N(C)C(=O)Cc1ccccc1 | 3670 (inactive) |

| Structure (SMILES) | fluorescence intensity |
| --- | --- |
| Cc1ccc(C(=O)c2c(NC(=O)c3ccccc3)sc(C)c2C)cc1 | 24600 (active) |
| Cc1cccc(CCNS(=O)(=O)c2ccc3c(c2)NC(=O)CO3)c1 | 6090 (inactive) |
| CCOC(=O)N1CCC(NC(=O)C(C)n2c3ccccc3c3cnn(C)c(=O)c32)CC1 (stereo not drawn) | 3150 (inactive) |
| CC(Nc1nc(N2CCOCC2)nc2ccccc12)c1ccccc1 (stereo not drawn) | 4260 (inactive) |
| O=C(c1c(F)cccc1F)N1CCN(S(=O)(=O)c2ccc3c(c2)OCCO3)CC1 | 4100 (inactive) |
| O=C(CN1CCOCC1)N1CCCc2c1c(=O)oc1ccc(OCc3ccccc3)cc21 | 22500 (active) |
| CC1Cc2[nH][nH]c(=O)c2C(C2CCCC2)O1 (stereo not drawn) | 6280 (inactive) |
| CCc1nc2c(OCCc3cccc(OC)c3)cccn2c1N(C)C(=O)c1ccc(C)cc1 | 3510 (inactive) |
| Cc1ccc(-c2nn(-c3ccccc3)cc2C(=O)NCCCN2CCCC2=O)cc1 | 4630 (inactive) |
| Cc1ccc(NS(=O)(=O)c2c(C)[nH]c(=O)[nH]c2=O)cc1C | 10900 (inactive) |
| CN1CCN(C(=O)c2ccc(NC(=O)c3ccc(Br)o3)cc2)CC1 | 5550 (inactive) |
| Cc1onc(-c2ccccc2)c1-c1nnc(COC(=O)c2ccc(N(C)C)cc2)o1 | 3380 (inactive) |
| OC(c1nc2ccc(F)cc2[nH]1)C(O)c1nc2ccc(F)cc2[nH]1 (stereo not drawn) | 3790 (inactive) |
| O=C(CN1CCN(S(=O)(=O)c2ccc(Cl)s2)CC1)NCc1ccc(Cl)cc1 | 19600 (active) |
| CCOC(=O)C1(CCOC)CCN(Cc2ccc(C(=O)OC)cc2)CC1 | 4510 (inactive) |
| COc1ccc(C(=O)NNC(=O)c2cnccn2)cc1[N+](=O)[O-] | 16500 (active) |
| O=C(Cc1ccc(-n2c(=O)[nH]c3ccccc3c2=O)cc1)N1CCN(c2cccc(Cl)c2)CC1 | 22000 (active) |
| CCOc1cc2[nH]c(=S)n(CCCN3CCCC3=O)c(=O)c2cc1OCC | 5800 (inactive) |
| O=C(NC(=O)N1CCOCC1)c1ccccc1 | 9020 (inactive) |
| CC(Oc1ccc2c(-c3ccccc3)cc(=O)oc2c1)C(=O)NC(Cc1c[nH]c2ccccc12)C(=O)O (stereo not drawn) | 3610 (inactive) |
| COc1ccc(NC(=O)NNC(=O)COc2cc(C)c(Cl)c(C)c2)c(OC)c1 | 4710 (inactive) |
| COc1ccc(CNC(=O)c2ccc(-c3cccnc3)c3ccoc23)cc1OC | 3080 (inactive) |
| Cc1nnc(Sc2nc3c(c(=O)[nH]c(=O)n3C)n2Cc2ccccc2)s1 | 5620 (inactive) |
| O=C(NCc1ccc2c(c1)OCO2)c1ccc(Cl)s1 | 3620 (inactive) |
| Cc1ccc(N(Cc2cc(=O)[nH]c3ccccc23)C(=O)CCl)cc1 | 3750 (inactive) |

| Structure (SMILES) | fluorescence intensity |
| --- | --- |
| CCCOc1ccc(-c2nc(N)n[nH]2)cc1 | 16700 (active) |
| CCCCc1nnc(NC(=O)CSc2nc(N)cc(=O)[nH]2)s1 | 4560 (inactive) |
| N#C/C(=C/c1cccc([N+](=O)[O-])c1)c1nnc2n1CCCCC2 | 1990 (inactive) |
| CCCCSc1[nH]c(=O)c(C(=O)OCC)cc1C#N | 23400 (active) |
| CC1=C(C(=O)N2CCOCC2)CC(CC(=O)NCc2cccs2)C(=O)N1CCCN1CCCC1=O (stereo not drawn) | 4160 (inactive) |
| COc1ccc(Cl)cc1NC(=O)CN(C)Cc1ccc(OC)c(OC)c1 | 4460 (inactive) |
| COc1c(O)ccc2c1CN1CCc3cc4c(cc3C1C2)OCO4 (stereo not drawn) | 4960 (inactive) |
| OC(c1ccc(Cl)c(F)c1)c1ncc(-c2ccccc2Cl)[nH]1 (stereo not drawn) | 3970 (inactive) |
| C[C@H]1CN([C@@H](C)CO)C(=O)CCCn2cc(nn2)CO[C@@H]1CN(C)C(=O)Nc1ccccc1 | 2950 (inactive) |
| COc1ccc(S(=O)(=O)Nc2c(C)n(C)n(-c3ccccc3)c2=O)cc1 | 16100 (active) |
| COc1ccc(C(=O)NCC[N+](C)(C)C)cc1 | 5780 (inactive) |
| Cc1c(C=O)c2ccccc2n1CC(=O)O | 4440 (inactive) |
| Cc1ccc(NC2=NC(c3ccccc3)n3c(nc(C)cc3=O)N2)cc1 (stereo not drawn) | 3910 (inactive) |
| O=C1NC[C@@H](CCCCN2CCN(CCc3ccc(O)cc3)C(=O)C2=O)N(CC2CCCCC2)C1=O | 6050 (inactive) |
| COc1cccc(C(=O)OCc2cc(=O)oc3c(C)c(C)ccc23)c1OC | 5450 (inactive) |
| CC(=O)OCC(C)n1c(=O)c2ccccc2n1C(C)=O (stereo not drawn) | 6200 (inactive) |
| O=C1c2ccccc2C(=O)N1CCCCCCN1C(=O)c2ccccc2C1=O | 3880 (inactive) |
| Cc1ccc2c(=O)cc(C(=O)NCCc3ccc(S(N)(=O)=O)cc3)oc2c1C | 3650 (inactive) |
| Cc1ccc(F)c(S(=O)(=O)NC(=O)C2(C)CCN2C(=O)CCc2cccs2)c1 (stereo not drawn) | 3440 (inactive) |
| Cc1cc(C)c2nc3nc(C)cc(C)c3c(N)c2c1 | 2140 (inactive) |
| COc1ccc(-c2cc(C(=O)N3CCN(Cc4ccc5c(c4)OCO5)CC3)on2)cc1OC | 5740 (inactive) |
| N#Cc1cccc(NC(=O)c2cc(C3CCCCN3C(=O)CCc3ccccc3)on2)c1 (stereo not drawn) | 4290 (inactive) |
| CCCCNC(=O)CSc1nccn1Cc1ccccc1 | 8790 (inactive) |
